Measured values reported in PubChem BioAssay (Tox21).
Unmarked numbers belong to inactive results. The call rests on the fitted dose curve; in most records, active means well fitted activation curve with a large enough effect in the repeat runs; inconclusive means weak or mixed curves; inactive means flat fitted curve, though single readings scatter.

Experiment: A CellTox Green Cytotoxicity Assay to monitor cytotoxicity in HEK293 cells - 0 hour (AID 1224869); further: nearly all actives have a fitted effect of over 50% in size
Conditions: CellTox Green fluorescence; series mostly up to 76.8 µM; cytotoxicity: at the top concentration
Text: National Center for Advancing Translational Sciences [NCATS]
NIH Chemical Genomics Center [NCGC]
U.S. Environmental Protection Agency [EPA]
National Institutes of Environmental Health Sciences [NIEHS]
National Toxicology Program [NTP]
Cell-based models are critical for drug discovery. Determining the natural cytotoxic effects resulting from test compounds is an essential research activity. A CellTox Green Cytotoxicity Assay to monitor cytotoxicity in real time of continues cell culture during 40 hours of the compound treatment was used to screen Tox21 10K library compounds in Hek293 cells. CellTox Green Cytotoxicity Assay is a nonlytic, homogeneous, biofluorescent method to measure cytotoxicity in cell culture after experimental manipulation. The assay system uses a proprietary asymmetric cyanine dye that is excluded from viable cells but preferentially stains the dead cell's DNA. […] Viable cells produce no appreciable increases in fluorescence. Therefore, the fluorescence signal produced by the binding interaction with dead cell DNA is proportional to cytotoxicity.
The mixture of Hek293 cell suspension and reagents were dispensed at 600cells/6 ul/well in 1536-well tissue culture treated black solid bottom plates using a Multidrop dispenser. After the assay plates were incubated at a 37 C/5% CO2 incubator for 5 hours, 23 nL of compounds dissolved in DMSO, positive and negative controls was transferred to the assay plate by a pintool work station. The plates were incubated at 37 C for 40 hours. The fluorescence intensity were measured at 0h, 8h, 16h, 24h, 32h and 40h time points using ViewLux plate reader during compound treatment.
On the % scale 0 is the no-effect control and ±100 the full control effect.

Question: Which “cytotoxicity” value does the source give for `CC1(c2ccccc2)OC(C(=O)O)=CC1=O` (stereo not given) here?
Answer: The value was 3.7% [at 35.3 µM].

Question: With `CCOC(=O)C(O)c1ccccc1` (stereo not given) as the molecule, how does the “cytotoxicity” value read?
Answer: Its value is -0.711% [at 35.3 µM].

Question: Which cytotoxicity does the source give for `O=C(O)CNCC(=O)O` here?
Answer: The cytotoxicity was -0.535% [at 6.97 µM].

Question: Which “cytotoxicity” value does the source give for `O[C@@H](COc1cccc2ncccc12)CN1CCN(C2c3ccccc3[C@@H]3[C@H](c4ccccc42)C3(F)F)CC1` (stereo not given in full) here?
Answer: The value was 0.909% [at 35.3 µM].

Question: Which “cytotoxicity” value does the source give for `C/C=C/C=C/CO` here?
Answer: The value was -4%.

Question: Which “cytotoxicity” value does the source give for `C=C(C)C(=O)OCC` here?
Answer: The value was -3.05%.

Question: With `CCCNCC(O)COc1ccccc1C(=O)CCc1ccccc1` (stereo not given) as the molecule, how does the “cytotoxicity” value read?
Answer: The value was 3.72% [at 35.3 µM].

Question: With `CCCCC1=NC2(CCCC2)C(=O)N1Cc1ccc(-c2ccccc2-c2nn[nH]n2)cc1` as the molecule, how does the “cytotoxicity” value read?
Answer: Its value is 1.72% [at 35.3 µM].

Question: With `COc1cc(Cl)c(OC)cc1N` as the molecule, how does the “cytotoxicity” value read?
Answer: The value was 0.612%.

Question: With `O=[N+]([O-])c1ccc2[nH]ncc2c1` as the molecule, how does the “cytotoxicity” value read?
Answer: Its value is -0.328%.

Question: Which “cytotoxicity” value does the source give for `CCCCCCCCCCCCCCCCOS(=O)(=O)O` here?
Answer: The value was 3.51% [at 35.3 µM].

Question: Which “cytotoxicity” value does the source give for `C=C(C)C(=O)OCCO` here?
Answer: The value was -4.74%.

Question: Which “cytotoxicity” value does the source give for `Cc1cccc(C)c1NC(=O)CN(CC(=O)O)CC(=O)O` here?
Answer: The value was -6.07% [at 35.3 µM].

Question: With `c1ccc(CNCCNCc2ccccc2)cc1` as the molecule, how does the “cytotoxicity” value read?
Answer: The value was 1.38% [at 35.3 µM].

Question: With `O=S(=O)(Oc1ccc(Cl)cc1)c1ccccc1` as the molecule, how does the “cytotoxicity” value read?
Answer: Its value is 1.49%.

Question: For `C/C=C(/C(=C/C)c1ccc(OC(C)=O)cc1)c1ccc(OC(C)=O)cc1`, which “cytotoxicity” value is on record?
Answer: The value was -8.32% [at 35.3 µM].

Question: With `O=C(Nc1ccccc1)c1ccccc1O` as the molecule, how does the “cytotoxicity” value read?
Answer: Its value is 5.19%.

Question: For `O=CC1CC=CCC1` (stereo not given), which “cytotoxicity” value is on record?
Answer: The value was 0.688%.

Question: With `CC[N+](C)(CC)CCOC(=O)C(O)(c1ccccc1)C1CCCCC1` (stereo not given) as the molecule, how does the “cytotoxicity” value read?
Answer: The value was -16.9% [at 35.3 µM].

Question: With `CCNc1cc(O)ccc1C` as the molecule, how does the “cytotoxicity” value read?
Answer: The value was 18.3%.

Question: Which “cytotoxicity” value does the source give for `C[C@@H]1C[C@H]2[C@@H]3CCC4=CC(=O)C=C[C@]4(C)[C@@]3(F)[C@@H](O)C[C@]2(C)[C@@]1(O)C(=O)COC(=O)c1ccncc1` here?
Answer: The value was 0.0833% [at 35.3 µM].

Question: For `Nc1ccc(N)c2c1C(=O)c1ccccc1C2=O`, which “cytotoxicity” value is on record?
Answer: The value was -16.4%.

Question: Which “cytotoxicity” value does the source give for `CCCCCCCC/C=C\CCCCCCCC(=O)OCC` here?
Answer: Its value is 1.6%.

Question: With `CCCCCCCCO[C@@H]1O[C@H](CO)[C@@H](O)[C@H](O)[C@H]1O` as the molecule, how does the “cytotoxicity” value read?
Answer: The value was 2.3%.

Question: For `O=C(NCC1CN(c2ccc(N3CCOCC3=O)cc2)C(=O)O1)c1ccc(Cl)s1` (stereo not given), which “cytotoxicity” value is on record?
Answer: The value was 1.8% [at 35.3 µM].

Question: Which “cytotoxicity” value does the source give for `COc1ccc2cccc(CCNC(C)=O)c2c1` here?
Answer: Its value is 3.25% [at 35.3 µM].

Question: Which “cytotoxicity” value does the source give for `CCN(CC)CCOC(=O)C(c1ccccc1)C1CCCCC1` (stereo not given) here?
Answer: The value was -4.05% [at 35.3 µM].

Question: With `CC(C)(O)c1ccc(CNC(=O)c2cccnc2Oc2ccc(F)cc2)cc1` as the molecule, how does the “cytotoxicity” value read?
Answer: Its value is 4.66%.

Question: With `CCC(C)O` (stereo not given) as the molecule, how does the “cytotoxicity” value read?
Answer: Its value is -6.77%.

Question: For `Cc1oc2c(NC(=O)c3c(Cl)cccc3Cl)cccc2c1C(C)(C)O`, which “cytotoxicity” value is on record?
Answer: Its value is 0.898%.

Question: Which “cytotoxicity” value does the source give for `O=C(O)c1ccc(-n2nc(-c3ccccc3O)nc2-c2ccccc2O)cc1` here?
Answer: The value was 0.0908% [at 35.3 µM].

Question: Which “cytotoxicity” value does the source give for `CC(C)CC(=O)C1C(=O)c2ccccc2C1=O` here?
Answer: Its value is -4.12%.

Question: For `CCOC(=O)Cc1cccc2ccccc12`, which “cytotoxicity” value is on record?
Answer: The value was 2.4%.

Question: Which “cytotoxicity” value does the source give for `CC(C)(C)OCC1CO1` (stereo not given) here?
Answer: The value was 0.415%.

Question: For `O=C(NCCO[N+](=O)[O-])c1cccnc1`, which “cytotoxicity” value is on record?
Answer: Its value is -0.53% [at 35.3 µM].

Question: With `COc1ccc(C(=O)Nc2nc3ccccc3c(NCc3ccccc3)c2C#N)cc1` as the molecule, how does the “cytotoxicity” value read?
Answer: Its value is 0.602%.

Question: For `OCc1cc(C(O)CNCCCCCCOCCCCc2ccccc2)ccc1O` (stereo not given), which “cytotoxicity” value is on record?
Answer: Its value is -4.02% [at 35.3 µM].

Question: For `CCCCC(CC)COC(=O)COc1ccc(Cl)cc1Cl` (stereo not given), which “cytotoxicity” value is on record?
Answer: The value was -0.0359%.

Question: Which “cytotoxicity” value does the source give for `O=C(OCCc1ccccc1)c1ccccc1` here?
Answer: The value was -6%.

Question: For `Cc1cc(N)c2cc(NC(=O)Nc3ccc4nc(C)cc(N)c4c3)ccc2n1`, which “cytotoxicity” value is on record?
Answer: Its value is -0.0184% [at 35.3 µM].
